# From PubChem BioAssay
# GalR3 antag: GalR3 antagonists in HEK293 cells, primary screen, cell-based, fluorescence readout | Galanin receptor type 3 (Homo sapiens), O60755 | HEK293 GalR3-CNG cAMP membrane potential fluorescence; galR3 body fused to GalR1 C-terminus | inhibition, % at 3 µM | 0.44% of 360,000 active | AID 651719, 2012;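 active means inhibition above the screen-wide average plus 3 SD, cut at about 13% in these data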;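 further: forskolin and galanin both at EC90 stimulate the cells; cAMP rise reported by CNG channel membrane potential dye signal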
# Env fusion inh: inhibitors of HIV-1 Env-driven cell-cell fusion, primary screen, HeLa-JRFL effector, CEM21 target cells, luciferase. 1.1% of 360,000 active. AID 651610, 2012. inhibition, % at 12.3 µM;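 active means mean replicate inhibition score of at least 50 and every replicate individually at or above 50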
# NR2F2 inh: NR2F2 transcriptional activity inhibitors, primary screen, cell-based, luciferase reporter, HEK293T, luminescence | HEK293T NGFI-A luciferase reporter | inhibition, % at 8.6 µM | 0.7% of 370,000 active | AID 686940, 2013;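 active means inhibition above a per-plate cutoff, mean inhibition of test wells between control levels plus 3 SD, cut at about 38% in these data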;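 further: cells cotransfected with COUP-TFII expression vector driving the NGFI-A reporter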
# Target sequence (P24468 whole entry, looked up): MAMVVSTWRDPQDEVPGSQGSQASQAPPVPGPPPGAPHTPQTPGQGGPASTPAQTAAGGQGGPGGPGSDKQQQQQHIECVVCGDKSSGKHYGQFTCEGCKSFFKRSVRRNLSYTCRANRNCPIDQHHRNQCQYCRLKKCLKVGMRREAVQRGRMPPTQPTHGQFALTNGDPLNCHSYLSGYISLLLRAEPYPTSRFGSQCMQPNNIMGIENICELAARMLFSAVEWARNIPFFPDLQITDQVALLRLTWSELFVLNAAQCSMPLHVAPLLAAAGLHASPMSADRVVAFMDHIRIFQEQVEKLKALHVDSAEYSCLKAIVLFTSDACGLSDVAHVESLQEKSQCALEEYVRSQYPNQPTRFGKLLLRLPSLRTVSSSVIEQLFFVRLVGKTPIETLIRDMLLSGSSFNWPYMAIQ
# Gli-Sufu antag: Gli-Sufu pathway antagonists, primary screen, luciferase luminescence, Sufu-KO-LIGHT cells, uHTS; inhibition, % at 5 µM; 0.74% of 340,000 active; Sufu-KO-LIGHT fibroblasts, Gli luciferase reporter luminescence;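 active means inhibition above about 55%, limit read from the data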
# aDG glyco act: activators of alpha-DG glycosylation, primary screen, uHTS, Pro5-aDG cells, AlphaScreen; alpha-DG glycosylation AlphaScreen (IIH6); 0% Pro5, 100% B10-LARGE cell signal; activation, % at 10 µM; 0.22% of 360,000 active; AID 624168, 2012;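 active means activation of at least 8% versus controls, or a plate z-score of at least 8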;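 further: Pro5 are CHO cells carrying HIG-tagged alpha-DG that lacks glycosylation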
# Gli-Sufu confirm: Gli-SUFU pathway antagonists, confirmation, single concentration, luciferase luminescence, Sufu-KO-LIGHT cells. shares compounds with Gli-Sufu antag. Gli luciferase reporter. inhibition, % at 5 µM. 40% of 2,500 active;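 active means mean inhibition at 5 µM reaching about 45%, limit read from the data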
# SufuKO cytotox: cytotoxicity in Sufu-KO-LIGHT cells, confirmation, cytotoxicity control for Gli-SUFU antagonist project, cell-based, ATP luminescence, single concentration. shares compounds with Gli-Sufu antag. cytotoxicity, % at 5 µM. 32% of 2,500 active. AID 651994, 2013;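 active means mean cytotoxicity at 5 µM above about 25%, limit read from the data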;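 further: cells exposed to compound overnight for roughly 16 to 18 hours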
# Wnt3a counter: Wnt3a reporter signal inhibition, confirmation, counter-screen for Gli-SUFU antagonist project, Wnt-LIGHT cells, luminescence, single concentration; 20% of 2,500 active; AID 651995, 2013; Wnt3a-driven luciferase reporter; shares compounds with Gli-Sufu antag; inhibition, % at 6.25 µM;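 active means mean inhibition above about 25%, limit read from the data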
# Hits are given with their value; n = inactive; u = inconclusive; x = no result shown. This is a sample that favours compounds with a hit; in the whole collection about 2.1% have one here.
SMILES,GalR3 antag,Env fusion inh,NR2F2 inh,Gli-Sufu antag,aDG glyco act,Gli-Sufu confirm,SufuKO cytotox,Wnt3a counter
CNC[C@@H]1OCCCC[C@H](C)Oc2ccc(NC(=O)Nc3c(C)noc3C)cc2C(=O)N([C@H](C)CO)C[C@@H]1C,x,n,x,x,x,x,x,x
Cc1ccc(/C=N/NC(=O)Cn2nccc2C)o1,n,n,n,60,n,n,n,n
O=C1C=C(c2ccc3cc[nH]c3c2)C[C@@H](c2ccc3c(c2)OCO3)C1,x,x,x,59,n,n,n,n
COC(=O)[C@]12C[C@H](CC(=O)NCc3cccc(C(F)(F)F)c3)C(=O)N(CCc3ccc(OC)c(OC)c3)C1=C[C@H](C(C)(C)C)O[C@@H]2C,n,n,n,x,x,x,x,x
CC(=O)Nc1ccc2c(c1)C(N1CC3CCC(CC3)C1)c1ccccc1-2 (stereo not given),n,67.1,n,n,n,x,x,x
CCOc1ccc2c(c1)C(C)=CC(C)(C)N2S(=O)(=O)c1ccc(C)cc1,n,n,n,67,n,64,62,n
CSc1ccccc1C(=O)Nc1nc2ccccc2[nH]1,n,n,n,n,n,x,x,x
O=C1C(=O)N(CCCn2ccnc2)C(c2cccc(Br)c2)/C1=C(\O)c1ccc2c(c1)OCCO2 (stereo not given),n,n,n,n,n,n,n,n
COc1ccc(OCC(O)CN2CCC(CN3C(=O)c4cccc5cccc(c45)C3=O)CC2)cc1 (stereo not given),n,n,n,n,n,x,x,x
CS(=O)(=O)N1CCN(c2ccc(NC(=O)c3ccc(-c4ccc(Cl)cc4)o3)cc2)CC1,n,n,n,n,n,x,x,x
CCN(C(=O)CN1C(=O)COc2ccc(S(=O)(=O)N3CCOCC3)cc21)c1ccc(OC)cc1,n,n,n,n,n,n,n,n
CC(C)NC(=O)N(C)C[C@H]1Oc2ccc(NC(=O)Nc3cccc4ccccc34)cc2CC(=O)N([C@@H](C)CO)C[C@@H]1C,x,n,x,x,x,x,x,x
O=C(NCCc1ccccc1)C(c1cccs1)N(C(=O)c1csnn1)C1CC1 (stereo not given),n,n,n,n,n,x,x,x
Cc1ccc2c(c1)S/C(=C/c1ccc[n+](C)c1)N2CCO,n,n,n,55,n,n,n,n
O=c1nc(N/N=C/c2ccccn2)cn[nH]1,n,n,n,67,n,71,33,78
C[C@@H]1CCCCO[C@@H](CN(C)CC2CC2)[C@@H](C)CN([C@H](C)CO)C(=O)c2cc(NC(=O)CCC(F)(F)F)ccc2O1,x,n,x,x,x,x,x,x
CC(=O)N(C)C[C@H]1Oc2ncc(-c3cccc(C#N)c3)cc2C(=O)N([C@@H](C)CO)C[C@H]1C,x,n,x,x,x,x,x,x
Cc1nc2ccccc2nc(C)c1=NOCc1cccc(F)c1,n,n,n,66,n,n,n,n
O=C(NN=C1CCCC1)c1ccc(O)cc1,n,n,n,n,n,n,n,n
C[C@@H]1CN([C@H](C)CO)C(=O)c2cc(NS(C)(=O)=O)ccc2O[C@@H]1CN(C)C(=O)Nc1ccc(C(F)(F)F)cc1,x,n,x,x,x,x,x,x
COCc1cn(CC[C@@H]2CC[C@H](NC(=O)c3ccc(F)cc3)[C@@H](CO)O2)nn1,x,n,x,x,x,x,x,x
CCN(CC)C1=CC(=[N+]2CCCC2)CC(C)(C)C1,n,u,n,79,n,82,32,48
CCCCNS(=O)(=O)c1ccc(S(=O)(=O)NCc2ccncc2)cc1,n,x,n,57,n,59,37,n
COCCNC(=O)C[C@@H]1CC[C@H]2[C@@H](COC[C@H](O)CN2Cc2cccc(-c3ccncc3)c2)O1,x,n,x,x,x,x,x,x
Nc1nc(SCC(=O)Nc2cccc(Oc3ccccc3)c2)n[nH]1,n,n,n,n,n,n,n,n
